Reference: PubChem BioAssay (NCATS)
Results filed as inconclusive are left out. Unmarked numbers belong to inactive results. The call rests on the fitted dose curve; in most records, active means well fitted curve in the direction sought with a large enough effect; inconclusive means small, poorly fitted or top-dose-only effect, or another doubt; inactive means no such curve, though single readings can be large; an effect the other way counts as inactive or inconclusive.

Biological target: Glucagon-like peptide 1 receptor (Homo sapiens) (UniProt P43220)
Test: qHTS of GLP-1 Receptor Agonists: LOPAC Validation (AID 624148);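 further: luminescence from a luciferase reporter switched on by cAMP; 0% is about no effect; higher luminescence signal means agonism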
Details: GLP-1R agonist cell assay; series mostly up to 46.1 µM; activation: at the top concentration
Method in brief: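 Agonism scored as increased luciferase luminescence driven by cAMP in HEK293 clones carrying GLP-1R. Cells settled 12 hours, received compound for 4-6 hr at 37 deg C, 5% CO2, and were read after 12 min detection reagent at RT.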

Sequence of Glucagon-like peptide 1 receptor (Homo sapiens) (P43220 whole entry, looked up): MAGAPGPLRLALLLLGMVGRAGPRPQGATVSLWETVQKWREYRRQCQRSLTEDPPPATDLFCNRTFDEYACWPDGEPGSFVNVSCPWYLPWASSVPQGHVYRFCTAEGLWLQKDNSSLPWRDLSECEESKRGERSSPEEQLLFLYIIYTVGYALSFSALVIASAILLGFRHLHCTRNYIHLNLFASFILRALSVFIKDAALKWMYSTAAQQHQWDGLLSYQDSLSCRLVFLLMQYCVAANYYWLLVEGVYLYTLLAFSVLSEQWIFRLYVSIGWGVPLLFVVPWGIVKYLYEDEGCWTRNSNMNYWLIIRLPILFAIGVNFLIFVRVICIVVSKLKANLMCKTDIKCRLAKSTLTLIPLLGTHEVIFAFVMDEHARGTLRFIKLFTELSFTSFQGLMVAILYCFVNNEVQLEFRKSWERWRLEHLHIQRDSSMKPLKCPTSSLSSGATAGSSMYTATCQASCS

| Structure (SMILES) | activation [%] |
| --- | --- |
| CC1OC1P(=O)(O)O (stereo unspecified) | -1.62 |
| CN1[C@@H](CC(=O)c2ccccc2)CCC[C@H]1C[C@H](O)c1ccccc1 | 2.14 |
| C=CC(N)CCC(=O)O (stereo unspecified) | 0.871 |

System: not listed separately
Test: HTS Assay for Allosteric Antagonists of the Human D2 Dopamine Receptor: Hit Validation in HTRF (AID 624455); further: on the % scale 0 is the no-effect control and ±100 the full control effect
Details: Cells stably expressing D1 dopamine receptor, inhibition mode; series mostly up to 46.1 µM; activity, negative = inhibition: at the top concentration
Method in brief: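 HTRF read-out; cells stably expressing D1 receptor; hits scored for inhibition of D1-mediated response. Primary screen: calcium flux, force-coupled inducible Hek293 Trex D2 line, antagonism vs EC80 dopamine.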

| Structure (SMILES) | activity, negative = inhibition [%] |
| --- | --- |
| CC1OC1P(=O)(O)O (stereo unspecified) | 3.67 |
| CN1[C@@H](CC(=O)c2ccccc2)CCC[C@H]1C[C@H](O)c1ccccc1 | 7.72 |
| C=CC(N)CCC(=O)O (stereo unspecified) | -2.06 |
